Activity calls are given as the source filed them. The calls were made as follows: active = hit-call score of the fitted dose curve at least 0.9, where 1 is the maximum; inactive = score below 0.9.
How the values were obtained:
[1] = read-out: Vascular endothelial growth factor receptor 2 (Homo sapiens) (UniProt P35968); assay: BSK_4H_VEGFRII: BioMAP Diversity Plus: 4H Assay for Vascular endothelial growth factor receptor 2 (VEGFR2) Biomarker Activity (AID 2283031); conditions: primary human endothelial cells (HUVEC); actives raise or lower the signal
In short: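 In this multiplexed HUVEC system, biomarker ELISA was performed after 24 h chemical exposure. Parallel SRB staining (TCA fixation, 560 nm) tracked cytotoxicity; DMSO served as baseline.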

[2] = read-out: Human Leukocyte Antigen - DR isotype (HLADR), HLA-DRA (gene 3122); assay: BSK_BE3C_HLADR: BioMAP Diversity Plus: BE3C Assay for Human Leukocyte Antigen - DR isotype (HLADR) Biomarker Activity (AID 2283032); conditions: primary human bronchial epithelial cells; actives raise or lower the signal
In short: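 Signal came from an ELISA for HLA-DR in human bronchial epithelial primary cells harvested 24 h after treatment; gain- and loss-of-signal fitting used DMSO controls as reference.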

[3] = read-out: Interferon-gamma inducible Protein 10 (IP10), CXCL10 (gene 3627); assay: BSK_BE3C_IP10: BioMAP Diversity Plus: BE3C Assay for Interferon-gamma inducible Protein 10 (IP10) Biomarker Activity (AID 2283034); conditions: primary human bronchial epithelial cells; actives raise or lower the signal
In short: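 Using primary human bronchial epithelial cultures, the assay captures IP-10 by ELISA one day (24 h) after exposure. Parallel SRB staining of total protein flags overt cytotoxicity. Fits run bidirectionally relative to DMSO.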

[4] = read-out: Monokine induced gamma interferon (MIG), CXCL9 (gene 4283); assay: BSK_BE3C_MIG: BioMAP Diversity Plus: BE3C Assay for Monokine induced gamma interferon (MIG) Biomarker Activity (AID 2283035); conditions: primary human bronchial epithelial cells; actives raise or lower the signal
In short: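 MIG level was determined by ELISA after 24 h chemical treatment of primary human bronchial epithelial cells. Values were fitted bidirectionally with DMSO as the negative control and activity baseline.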

[5] = read-out: Transforming growth factor beta 1 (TGFb1), TGFB1 (gene 7040); assay: BSK_BE3C_TGFb1: BioMAP Diversity Plus: BE3C Assay for Transforming growth factor beta 1 (TGFb1) Biomarker Activity (AID 2283036;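 also: TGF-b1 protein level measured by ELISA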); conditions: primary human bronchial epithelial cells; actives raise or lower the signal
In short: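 In this human primary bronchial epithelial system, an ELISA quantified TGF-b1 one day after dosing. Endpoint changes in either direction were fitted relative to DMSO.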

[6] = read-out: urokinase plasminogen activator (uPA), PLAU (gene 5328); assay: BSK_BE3C_uPA: BioMAP Diversity Plus: BE3C Assay for urokinase plasminogen activator (uPA) Biomarker Activity (AID 2283038); conditions: primary human bronchial epithelial cells; actives raise or lower the signal
In short: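 Using confluent primary human lung bronchial epithelial cultures, we dosed chemicals, waited 24 h, then ran a uPA ELISA, fitting bidirectionally against DMSO.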

[7] = read-out: Urokinase-type plasminogen activator receptor (uPAR), PLAUR (gene 5329); assay: BSK_BE3C_uPAR: BioMAP Diversity Plus: BE3C Assay for Urokinase-type plasminogen activator receptor (uPAR) Biomarker Activity (AID 2283039); conditions: primary human bronchial epithelial cells; actives raise or lower the signal
In short: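 A uPAR ELISA serves as the readout, taken 24 h after treating primary human bronchial epithelial cells. Responses in either direction are fitted against DMSO, which defines baseline activity.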

[8] = read-out: Interleukin-6 (IL6), IL6 (gene 3569); assay: BSK_CASM3C_IL6: BioMAP Diversity Plus: CASM3C Assay for Interleukin-6 (IL6) Biomarker Activity for (AID 2283040); conditions: primary human coronary artery smooth muscle cells; actives raise or lower the signal
[9] = read-out: Plasminogen activator inhibitor-1 (PAI1), SERPINE1 (gene 5054); assay: BSK_BE3C_PAI1: BioMAP Diversity Plus: BE3C Assay for Plasminogen activator inhibitor-1 (PAI1) Biomarker Activity (AID 2283037); conditions: primary human bronchial epithelial cells; actives raise or lower the signal
In short: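 PAI-1 biomarker levels in treated human bronchial epithelial cells are determined by ELISA at 24 h. Both increases and decreases relative to DMSO are fitted.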

[10] = read-out: Vascular cell adhesion molecule 1 (VCAM1), VCAM1 (gene 7412); assay: BSK_4H_VCAM1: BioMAP Diversity Plus: 4H Assay for Vascular cell adhesion molecule 1 (VCAM1) Biomarker Activity (AID 2283033); conditions: primary human endothelial cells (HUVEC); actives raise or lower the signal
In short: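 Endpoint derived from bidirectional fitting against DMSO controls of VCAM-1 ELISA signal in umbilical vein endothelial cells sampled at 24 h following treatment.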

Measured: AC50

CC(=NC#N)N(C)Cc1ccc(Cl)nc1
inactive: [1] | [2] | [3] | [4] | [5] | [6] | [7] | [8]

CN(C)C(=O)Nc1cccc(C(F)(F)F)c1
inactive: [1] | [2] | [4] | [5] | [6] | [7] | [8]

CC1(C(=O)Nc2ccc(O)c(Cl)c2Cl)CCCCC1
inactive: [1] | [2] | [4] | [5] | [9] | [6] | [7] | [8]

N#CSCSC#N
active: [8] 14.4 µM
inactive: [1] | [2] | [4] | [5] | [9] | [6] | [7]

CNc1cnn(-c2cccc(C(F)(F)F)c2)c(=O)c1Cl
active: [2] 23.7 µM
inactive: [1] | [3] | [4] | [5] | [6] | [7] | [8]

CCOP(=S)(OCC)OC(Cl)C(Cl)(Cl)Cl (configuration not stated)
active: [8] 20 µM
inactive: [1] | [2] | [3] | [4] | [5] | [6] | [7]

Cc1ccn2nc(S(=O)(=O)Nc3c(F)cccc3F)nc2n1
inactive: [1] | [2] | [4] | [5] | [6] | [7] | [8]

C#CC(C)(C)NC(=O)c1cc(Cl)cc(Cl)c1
active: [2] 4.39 µM
inactive: [1] | [4] | [5] | [6] | [7] | [8]

CC(Oc1cccc(Cl)c1)C(=O)O (configuration not stated)
inactive: [1] | [2] | [4] | [5] | [9] | [6] | [7] | [8]

CCOP(=S)(OCC)SCCSCC
inactive: [1] | [2] | [3] | [4] | [5] | [6] | [7] | [8]

COc1cccc(C(=O)NN(C(=O)c2cc(C)cc(C)c2)C(C)(C)C)c1C
inactive: [1] | [2] | [4] | [5] | [9] | [6] | [7] | [8]

CON=C(C(=O)OC)c1ccccc1CON=C(C)c1cccc(C(F)(F)F)c1
active: [7] 5.37 µM | [8] 1.92 µM
inactive: [1] | [2] | [4] | [5] | [6]

COP(=O)(NC(C)=O)SC (configuration not stated)
inactive: [1] | [2] | [3] | [4] | [5] | [6] | [7] | [8]

O=C(O)c1cc(Oc2ccc(C(F)(F)F)cc2Cl)ccc1[N+](=O)[O-]
inactive: [1] | [2] | [3] | [4] | [5] | [9] | [6] | [7] | [8]

CCCCSP(=O)(SCCCC)SCCCC
active: [2] 20 µM
inactive: [10] | [4] | [5] | [6] | [7] | [8]

CCCOCC(=Nc1ccc(Cl)cc1C(F)(F)F)n1ccnc1
active: [2] 25.7 µM | [10] 30.7 µM | [3] 32.3 µM | [4] 35.3 µM | [9] 30.9 µM | [6] 34.5 µM | [7] 32.8 µM
inactive: [8]

Cc1nn(-c2cc(NS(C)(=O)=O)c(Cl)cc2Cl)c(=O)n1C(F)F
inactive: [1] | [2] | [4] | [5] | [9] | [6] | [7] | [8]

CCc1cccc(CC)c1N(COC)C(=O)CCl
inactive: [1] | [4] | [5] | [6] | [7] | [8]
active: [2] 33.4 µM | [3] 31.8 µM

CCOC(=O)CC(SP(=O)(OC)OC)C(=O)OCC (configuration not stated)
inactive: [1] | [2] | [4] | [5] | [6] | [7] | [8]

Reference: PubChem BioAssay (EPA / NIEHS)
